Source: PubChem BioAssay (NCI)
The panel holds about 83,000 compounds, 20% with a hit somewhere; the sample as a whole holds those more often.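 For each line, cells grew in 96-well plates with the test compound present at a single concentration for 48 hours.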 Activity calls are given as the source filed them. How the source made its calls: active means growth percent below 10; inactive means the rest.

What was measured:
Test in all cases: NCI-60 one-dose screen, 48 h (100 = growth as untreated, 0 = no growth, -100 = all killed)
Details in all cases: 10 µM unless noted
T-47D breast = test system: T-47D breast
BT-549 breast = test system: BT-549 breast
MDA-MB-435 melanoma = test system: MDA-MB-435 melanoma
SW-620 colon = test system: SW-620 colon
MCF7 breast = test system: MCF7 breast
HCT-116 colon = test system: HCT-116 colon
HCC-2998 colon = test system: HCC-2998 colon
KM12 colon = test system: KM12 colon

Measured: growth

CC/C=C\C[C@H]1CC=C2C(=O)C=C[C@@H]2CC=CCCCC(=O)O[C@@H](CCCCC)CC=C2C(=O)C=C[C@@H]2CC=CCCCC(=O)O[C@@H](CCCCC)CC=C2C(=O)C=C[C@@H]2CC=CCCCC(=O)O[C@@H](CCCCC)CC=C2C(=O)C=C[C@@H]2CC=CCCCC(=O)O1
inactive: T-47D breast 29.5% [7.9 µM] | MCF7 breast 20.4% [7.9 µM] | HCC-2998 colon 88.6% [7.9 µM] | KM12 colon 21.1% [7.9 µM]
active: BT-549 breast -17.3% [7.9 µM] | MDA-MB-435 melanoma -23.1% [7.9 µM] | SW-620 colon 9.77% [7.9 µM] | HCT-116 colon -53.6% [7.9 µM]

COc1cc(/C=C/c2cc(/C=C/c3ccc(O)c(OC)c3)n(-c3ccccc3)c(=O)n2)ccc1O
inactive: T-47D breast 71.4% | BT-549 breast 56.9% | MDA-MB-435 melanoma 73.1% | SW-620 colon 78.4% | MCF7 breast 40.8% | HCT-116 colon 55.6% | HCC-2998 colon 104% | KM12 colon 63.2%

CC(=O)NC1=C(C#N)C(c2ccccc2Cl)c2c(ccc3ccccc23)O1 (stereo not drawn)
active: MDA-MB-435 melanoma -11.2%
inactive: T-47D breast 62.5% | BT-549 breast 50% | SW-620 colon 43% | MCF7 breast 42.1% | HCT-116 colon 47.5% | HCC-2998 colon 85.4% | KM12 colon 51.2%

COc1ccc(CCN2C(=O)C(C)(C)SC2=S)cc1OC
inactive: T-47D breast 104% | BT-549 breast 105% | MDA-MB-435 melanoma 99.2% | SW-620 colon 103% | MCF7 breast 98.5% | HCT-116 colon 97.6% | HCC-2998 colon 106% | KM12 colon 101%

Clc1ccc2[nH]cc(-c3nc(-c4c[nH]c5ncccc45)cs3)c2c1
inactive: T-47D breast 47.8% | BT-549 breast 59.3% | MDA-MB-435 melanoma 49.4% | SW-620 colon 18.1% | MCF7 breast 35% | HCT-116 colon 23.7% | HCC-2998 colon 69.3% | KM12 colon 23.3%

COc1cnc2c(c1)C(=O)c1c-2n(CCCNCCN2CCOCC2)c(=O)c2cc([N+](=O)[O-])ccc12
active: SW-620 colon -55.2% | MCF7 breast 3.37% | HCT-116 colon -60.4% | HCC-2998 colon -73.3% | KM12 colon -38.1%
inactive: T-47D breast 15.7% | BT-549 breast 13.4% | MDA-MB-435 melanoma 13.7%

CCCCC[C@H]1C/C=C2/C(=O)C=C[C@@H]2C/C=C\CCCC(=O)O[C@@H](CCCCC)C/C=C2/C(=O)C=C[C@@H]2C/C=C\CCCC(=O)O1
active: T-47D breast -74.8% | BT-549 breast -72.9% | MDA-MB-435 melanoma -78.9% | SW-620 colon -54.1% | MCF7 breast -70.9% | HCT-116 colon -96.4% | HCC-2998 colon -79.5% | KM12 colon -86.3%

COc1cc2[nH]c(C(=O)c3cc(OC)c(OC)c(OC)c3)c(N)c2cc1C#CC1CC1
active: MDA-MB-435 melanoma 2.06%
inactive: T-47D breast 32.8% | BT-549 breast 53.4% | SW-620 colon 22.5% | MCF7 breast 17.6% | HCT-116 colon 19.1% | HCC-2998 colon 66.1% | KM12 colon 18%

Cc1ccc(-c2nc([P+](c3ccccc3)(c3ccccc3)c3ccccc3)c(N3CCOCC3)o2)cc1
inactive: HCC-2998 colon 14.1%
active: T-47D breast -20.4% | BT-549 breast -13% | MDA-MB-435 melanoma -6.62% | SW-620 colon 9.9% | MCF7 breast 2.74% | HCT-116 colon 1.88% | KM12 colon -22.4%

Cc1cccc2c1NC(=O)[C@@]21[C@H](C(=O)c2ccccc2)[C@]2(C(=O)Nc3ccccc32)[C@H]2CCCN21
inactive: T-47D breast 32.6% [100 µM] | BT-549 breast 10.4% [100 µM] | MDA-MB-435 melanoma 61.8% [100 µM] | SW-620 colon 11.7% [100 µM] | HCC-2998 colon 19.7% [100 µM] | KM12 colon 40.3% [100 µM]
active: MCF7 breast -4.76% [100 µM] | HCT-116 colon -36.1% [100 µM]

COC(=O)[C@]12CC[C@@H](C(C)=O)[C@@H]1[C@H]1CC[C@@H]3[C@@]4(C)C/C(=C/c5cccnc5)C(=O)C(C)(C)[C@@H]4CC[C@@]3(C)[C@]1(C)CC2
active: HCT-116 colon 3.92%
inactive: T-47D breast 24.4% | BT-549 breast 46% | MDA-MB-435 melanoma 72.6% | SW-620 colon 25.3% | MCF7 breast 19.2% | HCC-2998 colon 75.8% | KM12 colon 60.5%

C=C(C)[C@@H]1CC[C@]2(C(=O)N3CCCNCC3)CC[C@]3(C)[C@H](CC[C@@H]4[C@@]5(C)CCC(=O)C(C)(C)[C@@H]5CC[C@]43C)[C@@H]12
inactive: T-47D breast 83.9% | BT-549 breast 93.6% | MDA-MB-435 melanoma 95.5% | SW-620 colon 93.5% | MCF7 breast 91.4% | HCT-116 colon 71.6% | HCC-2998 colon 103% | KM12 colon 98.7%

C[C@H]1OC(=O)/C=C/[C@@H](O)[C@@H](O)CCCCCCCC[C@@H]1O
inactive: T-47D breast 59.9% | BT-549 breast 105% | MDA-MB-435 melanoma 106% | SW-620 colon 102% | MCF7 breast 101% | HCT-116 colon 88.4% | HCC-2998 colon 102% | KM12 colon 101%

COc1ccc(C2C(C#N)=C(N)Oc3c2sc2c(F)cccc32)cc1 (stereo not drawn)
inactive: T-47D breast 23.8% | BT-549 breast 37% | SW-620 colon 25.1% | MCF7 breast 15.4% | HCC-2998 colon 85.2% | KM12 colon 35.5%
active: MDA-MB-435 melanoma -23.9% | HCT-116 colon 8.94%

COc1cnc2c(c1)C(=O)c1c-2n(CCCNC2=NCCS2)c(=O)c2cc([N+](=O)[O-])ccc12
inactive: T-47D breast 14.4% | BT-549 breast 35%
active: MDA-MB-435 melanoma -92.7% | SW-620 colon -59% | MCF7 breast -51.3% | HCT-116 colon -66.4% | HCC-2998 colon -61.2% | KM12 colon -43.9%

O=c1[nH]c2c3ccncc3cc(-c3cccc(Cl)c3)c2c2cnccc12
inactive: T-47D breast 60.5% | BT-549 breast 22% | MDA-MB-435 melanoma 64.9% | SW-620 colon 58.3% | MCF7 breast 22.7% | HCC-2998 colon 61.5% | KM12 colon 34.7%
active: HCT-116 colon -31.5%

NCCNc1nc(-c2ccccc2)nc2nc(-c3ccccc3)oc12
inactive: T-47D breast 81.7% | BT-549 breast 97.7% | MDA-MB-435 melanoma 92.2% | SW-620 colon 51% | MCF7 breast 81.2% | HCT-116 colon 54.7% | HCC-2998 colon 98.6% | KM12 colon 98.8%

CC(=O)n1c(/C(C#N)=C/c2ccc(N(C)C)cc2)cc2ccccc21
active: MDA-MB-435 melanoma 2.22%
inactive: T-47D breast 35.8% | BT-549 breast 17.7% | SW-620 colon 24.6% | MCF7 breast 20.1% | HCT-116 colon 27.7% | HCC-2998 colon 50.5% | KM12 colon 31.6%

N#C/C(=C\c1ccc(-c2ccc(Br)cc2)o1)c1nc(-c2ccco2)cs1
active: T-47D breast -26.4%
inactive: BT-549 breast 98% | MDA-MB-435 melanoma 98.2% | SW-620 colon 95.6% | MCF7 breast 15.4% | HCT-116 colon 95.6% | HCC-2998 colon 34.1% | KM12 colon 59.4%

COc1ccc(O)c(-c2cc(-c3ccc(Cl)cc3)c(C#N)c(=O)[nH]2)c1
inactive: T-47D breast 57.3% | SW-620 colon 74.7% | MCF7 breast 46.6% | HCT-116 colon 73.4% | HCC-2998 colon 70.6% | KM12 colon 57.6%
active: BT-549 breast 9.41% | MDA-MB-435 melanoma 5.98%

NCCn1cc(-c2nc(-c3c[nH]c4ncccc34)cs2)c2ccccc21
inactive: T-47D breast 22.6% | BT-549 breast 98.9% | MDA-MB-435 melanoma 98.3% | SW-620 colon 96.1% | MCF7 breast 60.4% | HCT-116 colon 94.5% | HCC-2998 colon 93.8% | KM12 colon 73.4%

Fc1ccc2c(c1)c(-c1nc(-c3c[nH]c4ncccc34)cs1)cn2CCCN1CCCCC1
active: MDA-MB-435 melanoma -20% | SW-620 colon -34.9%
inactive: T-47D breast 67.5% | BT-549 breast 88.8% | MCF7 breast 21.6% | HCT-116 colon 45.3% | HCC-2998 colon 98.8% | KM12 colon 68.3%

Cc1ccc(/C=C(\C#N)c2cc3ccccc3n2C)cc1
active: BT-549 breast 0.46% | MDA-MB-435 melanoma -1.88%
inactive: T-47D breast 54.9% | SW-620 colon 31.8% | MCF7 breast 18.4% | HCT-116 colon 16.2% | HCC-2998 colon 17.4% | KM12 colon 22.3%

N#CC1=C(N)Oc2ccc3ccccc3c2C1c1ccccc1Cl (stereo not drawn)
active: MDA-MB-435 melanoma -8.55%
inactive: T-47D breast 38% | BT-549 breast 31.7% | SW-620 colon 30.6% | MCF7 breast 18.1% | HCT-116 colon 18.3% | HCC-2998 colon 76% | KM12 colon 36%

COC(=O)[C@]12CC[C@@H](C)[C@H](C)[C@@H]1C1=CC[C@@H]3[C@@]4(C)C[C@@H](OC(C)=O)[C@H](OC(C)=O)[C@@](C)(COC(C)=O)[C@@H]4[C@H](O)C[C@@]3(C)[C@]1(C)CC2
active: T-47D breast -13.6% | BT-549 breast 0.787% | MCF7 breast 5.21% | HCT-116 colon 9.38% | HCC-2998 colon 5.84% | KM12 colon 8.42%
inactive: MDA-MB-435 melanoma 17.4% | SW-620 colon 20.7%

COc1ccc(-c2cc(-c3c(C)oc4cc5occc5c(OC)c4c3=O)nc(N)c2C#N)cc1OC
inactive: T-47D breast 41.2% | BT-549 breast 70.8% | MDA-MB-435 melanoma 17.6% | SW-620 colon 57.5% | MCF7 breast 24.8% | HCT-116 colon 53.7% | HCC-2998 colon 98% | KM12 colon 59.6%
